An excerpt weighted towards active compounds, which were near 3.8% of everything screened.
A549 tox = Nrf2 qHTS screen for inhibitors: counterscreen for cytotoxicity | AID 504648, 2011 | A549 ARE-Fluc cells, CellTiter-Fluor viability, 18-24 h | 0.16% of 390,000 active | Potency, µM (series often up to 46 µM), most hits filed as inhibitors
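A549 ARE-Fluc cells in 5% FBS OPTI-MEM, 5000 cells/well, rested 2 h then exposed to compounds in concentration-response for 18-24 h at 37 °C. Viability by CellTiter-Fluor fluorescence (Ex 405/Em 525) after 30 min; luciferase luminescence (BugLite, 15 min, RT) read afterwards.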
HepG2 tox = qHTS for Inhibitors of TGF-b: Cytotox Counterscreen; HepG2 CAGA-GFP viability, ATP luminescence, 18 h; Potency, µM (doses to about 46.1 µM), usual class: cytotoxic; 0.76% of 410,000 active
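HepG2 CAGA-GFP cells (1000/well, DMEM with 1% FBS) received compound, then TGF-beta at 500 pg/mL final, and were incubated 18 hours at 37 degrees C. Viability was read by CellTiter-Glo luminescence. Media-only wells were set as complete cell-killing and DMSO as no toxicity.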
ATXN2 expr inh = Primary qHTS for Inhibitors of ATXN expression; HEK-293 ATXN2-luciferase reporter, luminescence, 24 h; Potency, µM (highest dose often 57 µM), most hits filed as inhibitors; 0.72% of 360,000 active; AID 1745845, 2022; further: nearly all actives have a fitted effect of over 55% in size
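qHTS (up to 57 uM final) was run with 24 h compound exposure of reporter cells at 37 °C. Each well was multiplexed: SteadyGlo luminescence measured ATXN2-luciferase expression after a fluorogenic Gly-Phe-AFC viability readout (25 uM final).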
S2 tox = Viability Counterscreen for Primary qHTS for Inhibitors of ATXN expression | Potency, µM (doses to about 56.7 µM), usual class: cytotoxic | AID 651635, 2014 | 0.49% of 400,000 active | S2 cells (HEK-293 line with an ATXN2-luciferase reporter) viability, CellTiter-Fluor protease fluorescence, 24 h; further: nearly all actives have a fitted effect of over 40% in size
Nrf2 inh = Nrf2 qHTS screen for inhibitors. A549 ARE-Fluc reporter, luciferase luminescence, 18-24 h. AID 504444, 2011. 2.1% of 360,000 active. Potency, µM (titrated, usually from 46 µM), hits mostly inhibitors; further: nearly all actives have a fitted effect of over 60% in size
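Quantitative HTS in A549 cells stably bearing an antioxidant response element-firefly luciferase construct. Inhibition of Nrf2-driven transcription was scored by luminescence after 18-24 h of compound exposure at 37 °C.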
TGFb inhibitor = qHTS for Inhibitors of TGF-b | Potency, µM (doses to about 46.1 µM), actives largely listed as inhibitors | 1.2% of 410,000 active | HepG2 CAGA-GFP TGF-b/SMAD3 reporter, GFP fluorescence, 18 h; TGF-beta stimulated, 500 pg/mL final; further: nearly all actives have a fitted effect of over 65% in size
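Inhibition was scored as loss of TGF-beta-induced (500 pg/mL final, 18 hours, 37 degrees C) GFP in HEPG2 cells carrying a CAGA-GFP reporter, in DMEM with 1% FBS. Well GFP was summed per cell; Activity was normalised to unstimulated and stimulated DMSO wells, then concentration-response fitting.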
Large screens that a line does not name were inactive. The call rests on the fitted dose curve; in most records, active means well fitted curve in the direction sought with a large enough effect; inconclusive means small, poorly fitted or top-dose-only effect, or another doubt; inactive means no such curve, though single readings can be large; an effect the other way counts as inactive or inconclusive.

COc1cccc2c1C(=N)c1c(O)c3c(c(O)c1C2=O)CC(O)(C(C)=O)CC3OC1CC(N)C(O)C(C)O1 (stereo unspecified)	A549 tox inconclusive, ATXN2 expr inh 1.2µM, S2 tox inconclusive, Nrf2 inh inconclusive, TGFb inhibitor 7.1µM
Cc1cnc(C)c(Nc2nc(C(N)Cc3ccc(Cl)cc3)cs2)n1 (stereo unspecified)	ATXN2 expr inh inconclusive, TGFb inhibitor 18µM (no result: A549 tox, Nrf2 inh)
Cc1ccc(Cl)cc1NC(=O)c1oc2ccc(S(=O)(=O)N3CCC4(CC3)OCCO4)cc2c1C	none (no result: ATXN2 expr inh, S2 tox, Nrf2 inh)
COc1cccc(NCc2nnc(SC(C(=O)N(C)C)c3ccccc3)n2C2CCCCC2)c1 (stereo unspecified)	none (no result: A549 tox, ATXN2 expr inh, S2 tox, Nrf2 inh)
CCCn1c(SCC(=O)NCc2ccc(OC)cc2)n[nH]c1=O	ATXN2 expr inh inconclusive, S2 tox inconclusive
O=S(=O)(Nc1nc2ccccc2nc1NCc1ccco1)c1ccccc1	none
CC(C)(C)n1nc(Cc2cccc3ccccc23)c2c(N)ncnc21	S2 tox inconclusive, Nrf2 inh inconclusive, TGFb inhibitor 14.1µM
CN1C(=O)/C(=C/c2cc(N=Nc3ccccc3)ccc2O)SC1=S	A549 tox inconclusive, ATXN2 expr inh inconclusive, S2 tox 28.2µM, TGFb inhibitor inconclusive
CCCn1c(SCC(=O)c2[nH]c(C)c(C(C)=O)c2C)n[nH]c1=O	none
O=C(c1ccc2c(c1)N(Cc1ccc(F)cc1)C(=O)c1ccccc1S2(=O)=O)N1CCN(Cc2ccccc2)CC1	A549 tox inconclusive, Nrf2 inh inconclusive, TGFb inhibitor 3.55µM
COc1ccc(-c2nc3ccc(C)cn3c2Nc2ccc3c(c2)OCO3)cc1	none
Fc1ccc(Nc2nc(N3CCOCC3)nc(N3CCOCC3)n2)cc1	A549 tox inconclusive
Cc1c(C(=O)N/N=C/c2ccc(-c3ccccc3[N+](=O)[O-])o2)sc(N)c1C#N	TGFb inhibitor 5µM
Cc1ccc(NC(=O)c2ccccc2F)cc1S(=O)(=O)N1CCCCCC1	Nrf2 inh 16µM
COc1ccc(OC)c(S(=O)(=O)N2CCCC(C(=O)NCCN3CCOCC3)C2)c1 (stereo unspecified)	none
CCCC(=O)N1CCC1(C)C(=O)Nc1ccc(OC)c(OC)c1 (stereo unspecified)	none (no result: A549 tox, Nrf2 inh)
CN(C)C(=O)CSc1cccc2cccnc12	HepG2 tox 7.1µM, ATXN2 expr inh inconclusive, S2 tox inconclusive, TGFb inhibitor inconclusive (no result: Nrf2 inh)
COc1cc(NS(=O)(=O)c2ccc(OC)c(C)c2C)c(OC)cc1Cl	ATXN2 expr inh inconclusive, Nrf2 inh 21µM, TGFb inhibitor inconclusive
Cc1cc(C)n2nc(C(=O)Nc3cccc(S(=O)(=O)N(C)c4ccccc4)c3)nc2n1	none (no result: ATXN2 expr inh)
COC(=O)[C@@H]1CCCN1C(=O)c1cc(NC(=O)c2ccccc2)cc2ncn(C3CCCC3)c12	none (no result: A549 tox, HepG2 tox, ATXN2 expr inh, Nrf2 inh, TGFb inhibitor)
C=CCN(c1ccccc1)S(=O)(=O)c1cccc(C(=O)N2CCCC2)c1	none
CCOC(=O)c1[nH]c(C)c(CCC(=O)N2CCN(c3cc(Cl)ccc3C)CC2)c1C	S2 tox inconclusive, TGFb inhibitor 11µM (no result: Nrf2 inh)
N#Cc1cc(NC(=O)Nc2nnc(-c3ccncc3)s2)ccc1-c1cn[nH]c1	none (no result: A549 tox, HepG2 tox, S2 tox, Nrf2 inh, TGFb inhibitor)
CN1C(=S)N(c2cccnc2)C(=O)/C1=C\c1ccc(C(C)(C)C)cc1	S2 tox inconclusive, TGFb inhibitor 22.4µM
CS(=O)(=O)/C=C/c1nc(Nc2cc(F)cc(F)c2)c2ncn(CC(F)F)c2n1	none (no result: HepG2 tox, ATXN2 expr inh, S2 tox, TGFb inhibitor)
CC(=O)Nc1ccc(C=NNC(=O)CCCC(=O)NN=Cc2ccc(NC(C)=O)cc2)cc1	none
COc1cc(/C=N/Nc2snc(SC)c2C#N)cc(OC)c1OC	ATXN2 expr inh 3.16µM, S2 tox inconclusive, Nrf2 inh 4.61µM, TGFb inhibitor inconclusive

Assay outcomes as filed in PubChem.
